This is a sample that favours compounds with a hit; in the whole collection about 1.2% have one here.
RGS4-Gao reg = modulators of RGS4 binding to Galphao, primary screen, biochemical, multiplexed bead flow cytometry; actives lie on both sides; binding response (% of control), % at 10 µM; hit rate 0.33% among 220,000; AID 1415, 2008; in the data active means binding response below about 49% or above about 150%; inactive means in between;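 further: fluorescent Galphao activated with aluminum fluoride binding bead-coupled RGS4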
RGS8-Gao = RGS8-Galphao binding modulators, primary screen, biochemical, multiplexed bead flow cytometry; response (percent of control binding), % at 10 µM; hit rate 0.34% among 220,000; AID 1423, 2008; actives lie on both sides; in the data active means response below about 60% or above about 140%; inactive means in between;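 further: Galphao activated as the GDP aluminium fluoride complex binding bead-coupled RGS8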
RGS7-Gao = RGS7-Galphao binding modulators, primary screen, biochemical, multiplexed bead flow cytometry; binding response (% of control), % at 10 µM; Guanine nucleotide-binding protein G(o) subunit alpha (Homo sapiens), P09471; actives lie on both sides; hit rate 0.35% among 220,000; in the data active means binding response below about 49% or above about 150%; inconclusive means no clear call, values can overlap the other calls; inactive means in between;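 further: fluorescent Galphao held in activated GDP-AlF4 state binding bead-coupled RGS7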
GSH fluor = compound fluorescence on glutathione beads, profiling panel, artefact control, biophysical, 488/530 nm, flow cytometry; fluorescence (KMESF) at 10 µM; GSH beads flow cytometry, compound fluorescence 488/530 nm; hits give high values; AID 1776, 2009; hit rate 0.25% among 190,000; in the data active means fluorescence above about 89;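 further: glutathione beads carrying GST-tagged Bcl family fusion proteins plus one bare bead set; values are compound well signal with DMSO vehicle wells as background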
Avidin bead fluor = green autofluorescence of compounds with avidin beads – biophysical, 488/530 nm, flow cytometry, artefact control, profiling panel. compound fluorescence 488/530 nm; hits give high values. fluorescence (KMESF) at 10 µM. hit rate 0.38% among 220,000. AID 1775, 2009; in the data active means fluorescence above about 47
RGS16-Gao HTS = modulators of RGS16 binding to Galphao, primary screen, biochemical, human proteins, multiplexed bead flow cytometry | Regulator of G-protein signaling 16 (Homo sapiens) + Guanine nucleotide-binding protein … | bead-based flow cytometry RGS16-Galphao binding, fluorescence; actives lie on both sides | binding response (% of control), % at 10 µM | hit rate 0.38% among 220,000;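 further: Galphao activated by GDP with aluminum fluoride before binding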
Target sequence (O15492 whole entry, looked up): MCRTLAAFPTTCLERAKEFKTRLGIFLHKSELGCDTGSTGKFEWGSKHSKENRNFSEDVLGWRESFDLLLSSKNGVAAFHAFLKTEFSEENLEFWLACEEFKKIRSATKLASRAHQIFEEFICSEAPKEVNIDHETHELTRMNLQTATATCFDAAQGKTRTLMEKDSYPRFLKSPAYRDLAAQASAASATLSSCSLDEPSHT
Target sequence (P09471 whole entry, looked up): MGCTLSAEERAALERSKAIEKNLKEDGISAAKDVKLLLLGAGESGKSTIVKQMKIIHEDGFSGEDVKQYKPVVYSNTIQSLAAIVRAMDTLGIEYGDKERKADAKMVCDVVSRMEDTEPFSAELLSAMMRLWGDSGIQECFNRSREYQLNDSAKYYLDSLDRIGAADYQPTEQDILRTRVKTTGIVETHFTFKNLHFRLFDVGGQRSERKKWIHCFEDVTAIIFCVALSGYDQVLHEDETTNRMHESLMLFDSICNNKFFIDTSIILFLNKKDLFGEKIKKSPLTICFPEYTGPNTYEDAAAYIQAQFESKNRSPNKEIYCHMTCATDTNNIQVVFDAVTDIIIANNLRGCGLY
RGS4-Gao HTS = modulators of RGS–Galpha-o binding, primary screen, biochemical, multiplexed beads, flow cytometry, RGS4/7/8/16/19; shares compounds with RGS16-Gao HTS; AID 1504, 2009; hit rate 99% among 1,600; RGS4–Galpha-o binding response, % at 10 µM; multiplexed bead flow cytometry;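 further: fluorescently labeled Galpha-o bound to GDP with aluminium fluoride binding biotinylated RGS beads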
Avidin counter = disruption of biotin probe capture by avidin, counter-screen for RGS protein interaction modulators, biochemical, flow cytometry, bead-based; shares compounds with RGS16-Gao HTS; streptavidin beads, fluorescein-biotin binding; inhibition, % at 10 µM; 1,700 tested, under 10 active;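 active means inhibition above 50%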;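 further: median green fluorescence of gated singlet beads compared with DMSO control wells; 0% = DMSO wells and 100% = complete loss of bead fluorescence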
RGS8-Gao confirm = RGS8-Galphao binding modulators, confirmation, biochemical, multiplexed bead flow cytometry, single concentration; shares compounds with RGS16-Gao HTS; bead-based flow cytometry RGS8-Galphao binding, fluorescence; actives lie on both sides; binding response (% of control), % at 10 µM; hit rate 3% among 1,700; in the data active means binding response below about 72% or above about 130%; inactive means in between;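 further: Galphao activated as GDP AlF4 complex before binding bead RGS8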
RGS7-Gao confirm = RGS7-Galphao binding modulators, confirmation, biochemical, multiplexed bead flow cytometry, single concentration; shares compounds with RGS16-Gao HTS; bead-based flow cytometry RGS7-Galphao binding; actives lie on both sides; response (percent of control binding), % at 10 µM; hit rate 7.8% among 1,700; AID 1837, 2009; in the data active means response below about 75% or above about 130%; inactive means in between;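 further: fluorescent Galphao activated with GDP and aluminum fluoride binding bead-coupled RGS7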
RGS16-Gao single = modulators of RGS16-Galphao protein binding, confirmation, biochemical, single concentration, multiplexed bead flow cytometry | AID 1838, 2009 | response (% of control binding), % at 10 µM | shares compounds with RGS16-Gao HTS | bead-based flow cytometry; actives lie on both sides | hit rate 4% among 1,700; in the data active means response below about 74% or above about 130%; inactive means in between;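 further: Galphao activated as the GDP aluminium fluoride complex binding bead-coupled RGS16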
RGS4-Gao single = modulators of RGS4-Galphao protein binding, confirmation, biochemical, single concentration, multiplexed bead flow cytometry; shares compounds with RGS16-Gao HTS; actives lie on both sides; binding response (% of control), % at 10 µM; hit rate 4% among 1,700; AID 1840, 2009; in the data active means binding response below about 74% or above about 130%; inactive means in between
RGS19-Gao conf = regulators of RGS19-Galphao binding, confirmation, biochemical, single point, multiplexed bead flow cytometry | shares compounds with RGS16-Gao HTS | bead-based flow cytometry RGS19-Galphao binding; actives lie on both sides | response (percent of control binding), % at 10 µM | hit rate 5% among 1,700; in the data active means response below about 50% or above about 160%; inactive means in between;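 further: 100% = no compound control and 0% = blank background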
The depositor's hits bear a star; ? = inconclusive; · = no result given; [ ] = another dose, or the depositor's remark. Unless noted, how the calls were made is not given here.

SMILES	RGS4-Gao reg	RGS8-Gao	RGS7-Gao	GSH fluor	Avidin bead fluor	RGS16-Gao HTS	Avidin counter	RGS8-Gao confirm	RGS7-Gao confirm	RGS16-Gao single	RGS4-Gao single	RGS19-Gao conf	others
CC1(C)CC(=O)C=C(NNC(=O)c2ccccc2)C1	4.6*	14*	9.9*	21	-2	8.0*	-1	103	103	103	103	96
COCCNc1nc(-c2cc3ccccc3o2)cs1	96	97	98	18	12	99	·	·	·	·	·	·
Cc1ccc(C(=O)N(CC(=O)NC2CCCC2)c2ccc3c(c2)OCCO3)s1	107	109	105	11	24	123	·	·	·	·	·	·
O=C(NCC(=O)N(Cc1ccccc1)C(C(=O)NC1CCCC1)c1ccco1)c1ccco1 (stereo not given)	95	99	97	29	12	104	·	·	·	·	·	·
O=C(NCCc1ccccc1)c1ccc(-n2cnnn2)cc1	88	102	90	32	7	80	·	·	·	·	·	·
CN(C)C(=O)CSc1nc2ccccc2c(=O)[nH]1	127	97	277*[activator]	24	165*	109	1	102	95	105	101	102	RGS4-Gao HTS=127*
CCC(C)NS(=O)(=O)c1ccc(OCC(=O)Nc2ccc3c(c2)OCO3)cc1 (stereo not given)	91	100	94	13	12	96	·	·	·	·	·	·
COc1cc(OC)cc(C(=O)N2CCN(C(=O)COc3ccc4ccccc4c3)CC2)c1	97	102	94	39	6	110	·	·	·	·	·	·
CCN(CC)CCCN=Cc1c(O)n(-c2ccccc2C)c(=O)c2ccccc12	95	100	?	·	8	98	·	·	·	·	·	·
COc1ccc(C(=O)c2ccc(OC)c(Br)c2)cc1Br	120	131	120	11	4	254*[activator]	0	99	101	98	100	89	RGS4-Gao HTS=120*
N#CCCN1CCN(C(=O)c2c(N)no[n+]2[O-])CC1	104	104	103	9	27	106	·	·	·	·	·	·
O=C(Nc1nc2ccccc2s1)C1=NN(c2ccccc2)C(=O)CC1	99	101	98	5	12	101	·	·	·	·	·	·
C=CCSc1nnc2c(n1)OC(c1ccccn1)N(C(C)=O)c1ccccc1-2 (stereo not given)	122	99	168*[activator]	33	215*	114	2	103	104	104	103	102	RGS4-Gao HTS=122*
CC(=O)Nc1ccc(S(=O)(=O)NCC(=O)OCC(=O)N2CCN(c3ccccc3)CC2)cc1	82	71	79	12	1	21*	-2	98	89	95	94	82	RGS4-Gao HTS=82*
